Assay outcomes deposited in PubChem by National Center for Advancing Translational Sciences (NCATS).
Rows were chosen to be rich in hits. Some 1.6% of all compounds tested hit in one or more screens of this group.
HBB splice mod: modulators of hemoglobin beta chain splicing. HBB splicing reporter cell assay, activation; EGFP reporter with mutant IVS2-654 intron; response scale: normalised to 500 nM splice-correcting PNA. Potency, µM (highest dose often 46.1 µM), usual class: activators. 0.06% of 65,000 active
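HeLa cells stably expressing EGFP interrupted by mutant beta-globin intron 2 (IVS2-654), 500/well in 2% FCS. Treated with compound for 2 days at 37C. Splicing correction scored as total well GFP intensity (488 nm excitation, 500-520 nm emission); 500 nM antisense PNA served as control.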
p53ts 39C kill: kills p53ts cells at the nonpermissive temperature; H1299-p53A138V viability at 39C, ATP luminescence, 24 h; Potency, µM (top dose mostly 46.1 µM), usual class: cytotoxic; 1.5% of 130,000 active; AID 902; note: nearly all actives have a fitted effect of over 55% in size
p53ts 32C kill: cytotoxicity in p53ts cells at permissive temperature; H1299-p53A138V at 32C, ATP luminescence viability, 24 h; Potency, µM (top dose mostly 46.1 µM), usual class: cytotoxic; 0.93% of 130,000 active; AID 924; note: nearly all actives have a fitted effect of over 55% in size
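ATP-content luminescence (ATPlite) read-out after 24 h compound exposure at 32C in H1299-p53A138V cells (600/well). Tested up to 46 uM. Normalized to DMSO (0%) and 100 uM tamoxifen (100% killing); Hill-fit AC50.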
Imprint erasure: inducers of genomic imprint erasure in mouse ES cells; Potency, µM (top dose mostly 60.7 µM), hits mostly activators; AID 1948; 0.02% of 110,000 active; mouse ES Peg3-LacZ reporter, beta-gal luminescence, 40 h
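Readout: BetaGlo luminescence (5 min, room temp) for LacZ from the normally silent maternal Peg3 allele in female Peg3LacZ-Neo ES cells. Cells 300/well, 40 h, 37C, 5% CO2. Data normalized per plate to negative controls.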
Ub-GFP proteasome: ubiquitin-GFP accumulation via proteasome inhibition; 67,000 tested, under 10 active; Potency, µM (highest dose often 45.9 µM), actives largely listed as activators; Ubiquitin-GFP reporter cells, proteasome inhibition, GFP fluorescence; response scale: untreated = 0%, 10 µM MG-132 = 100%; active = well fitted activation curve with a large enough effect, not every such curve was filed as active; inconclusive = small, poorly fitted or top-dose-only effect, or another doubt; inactive = no such curve, though single readings can be large or run the other way
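GFP accumulation read-out: laser plate cytometry counting ubiquitin(G76V)-GFP-expressing U2OS cells after 4 hr compound exposure at 37 °C. Titrations spanned 46 uM to 2.9 nM; 0% = basal, 100% = 10 uM MG-132; concentration-response curves fitted.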
Epigenetic mod: epigenetic GFP locus derepression in mouse cells; 0.09% of 68,000 active; mouse C127i GFP locus derepression, cytometry, 30 h; Potency, µM (series often up to 46.1 µM); AID 597
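Murine C127i mammary cells carrying a silenced, stably integrated CMV-driven GFP reporter were treated with compound for 30 hours at 37 C. After PBS washes, GFP-positive cells were counted by laser-scanning microplate cytometry.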
Numbers stand for hits; n = inactive; u = inconclusive; x = no result shown; [ ] = dose if it differs, or a comment. Unless noted, calls come from the whole dose curve; as a rule, active = well fitted curve in the direction sought with a large enough effect; inconclusive = small, poorly fitted or top-dose-only effect, or another doubt; inactive = no such curve, though single readings can be large; an effect the other way counts as inactive or inconclusive.

SMILES | HBB splice mod | p53ts 39C kill | p53ts 32C kill | Imprint erasure | Ub-GFP proteasome | Epigenetic mod
O=C(NC1=NCCS1)c1csc2ccccc12 | x | u | 13µM | x | x | x
Nc1cccc(-c2nc3ccc(N)cc3s2)c1 | n | 3.2µM | 3.2µM | n | n | n
O=C(Nc1ccc(N2CCCCC2)cc1)c1ccccc1 | x | 12.6µM | 5.01µM | x | x | x
CCc1cc2c(=O)c(-c3nc4ccccc4[nH]3)coc2cc1OC(=O)N1CCOCC1 | x | x | x | x | x | n
Cc1cccc(OCC(=O)Nc2ccc(S(=O)(=O)N3CCCC3)cc2)c1 | n[9.22 µM] | n | n | n | n | n
CN(C)C(=O)c1ccc(-c2nc(N3CCOCC3)c3ccccc3n2)cc1 | n | n | u | u | n | n[9.22 µM]
CC1CCN(CCNC(=O)c2ccc(Cn3c(SCc4ccccc4)nc4cccnc43)cc2)CC1 | x | 10µM | u | n[10.9 µM] | x | x
Clc1ccccc1-c1nc(-n2ccnc2)c2ccccc2n1 | n | n | n | n | n | n[9.22 µM]
Cc1cc(C(=O)OCC(=O)N2CCOCC2)c2ccccc2n1 | n | n | n | n | n | n
COCCCNC(=O)c1ccc2nc3ccccc3c(=O)n2c1 | n | n | u | n | n | n
CC1=C(C(=O)Nc2ccccc2C)C(c2ccccn2)n2nc(SCc3ccccc3F)nc2N1 (stereo not given) | x | 6.31µM | n | n[10.9 µM] | x | x
COC(=O)C1C(=O)c2c([nH]c(C(=O)OCC3CCCO3)c2C)CC1C (stereo not given) | n | u | 12.6µM | n | n | n
CC(=O)NCCNc1ncncc1-c1ccccc1C | n | n | n | n | n | n[9.22 µM]
O=C(Nc1ccc(N2CCCC2)cc1)c1cccc(F)c1 | n | 5.01µM | 7.94µM | n | n | n
COc1ccc(NC(=O)CCc2c(C)nn(-c3ccc(N4CCCCC4)nn3)c2C)cc1Cl | x | 10µM | 15.8µM | n[10.9 µM] | x | x
CC1CCN(c2ccc(-c3nc(-c4ccccc4)no3)cc2[N+](=O)[O-])CC1 | x | 22.4µM | n | n[10.9 µM] | x | x
CC(=O)c1c(C)[nH]c(C(=O)N2c3ccccc3CC2C)c1C (stereo not given) | n | n | n | n | n | n
Cc1ccc2nc(-c3sc4nc(C)ccc4c3N)[nH]c2c1 | x | 10µM | 12.6µM | x | x | x
Cc1ccc(-c2nc3sccn3c2Nc2ccc(C)c(C)c2)cc1 | x | n | n | n[10.9 µM] | x | x
COc1ccc(NC(=O)C2CCN(S(=O)(=O)c3ccc4[nH]c5c(c4c3)CCCCC5)CC2)cc1 | x | n | n | n[10.9 µM] | x | x
CC(C)c1ccc2oc(-c3cccc(NC(=O)c4ccc5c(c4)OCCO5)c3)nc2c1 | x | 10µM | u | n[10.9 µM] | x | x
NCCCCNS(=O)(=O)c1ccc2c(Cl)cccc2c1 | x | n | n | n | n | n
CC(C)CN(CC(C)C)c1nc(-c2ccc(Cl)cc2)nc2ccccc12 | x | n | n | n[10.9 µM] | x | x
Cc1cccc(-n2ncc3c(N4CCN(c5ccccc5)CC4)ncnc32)c1 | x | n | n | n[10.9 µM] | x | x
Cc1cc2c(cc3c(SCc4cccc(F)c4)nnc(C)n32)o1 | x | n | n | n[10.9 µM] | x | x
COc1ccc(-c2cn3ccc4ccccc4c3n2)cc1 | x | 11.2µM | u | x | x | x
Nc1ccc2nc(-c3ccc(O)cc3)sc2c1 | x | 0.63µM | 0.63µM | n[10.9 µM] | x | x
Cc1ccc(-n2c(=O)c3ccc(C(=O)NCc4ccco4)cc3n(Cc3ccc(Cl)cc3)c2=O)cc1 | x | 13µM | n | n[10.9 µM] | x | x
COc1ccc(/C=C/C(=O)Nc2ccc(Cl)c(Cl)c2)cc1OC | x | u | u | n[10.9 µM] | x | x
CCc1ccc(NC(=O)c2ccc(F)c(S(=O)(=O)NC3CCCCCC3)c2)cc1 | x | n | n | n[10.9 µM] | x | x
